Source: the supplement of paper PMC5940239

What was measured:
[1] = test system: Madurella mycetomatis MM55; conditions: 7 days
[2] = test system: Madurella mycetomatis MM55; assay: IC90; higher = less potent; conditions: 7 days
[3] = test system: Madurella mycetomatis MM55; assay: percent growth relative to solvent control; higher = less inhibition, active = 20 or less; conditions: 100 µM; 7 days

| Structure (SMILES) | IC50 [1] | IC90 [2] | percent growth [3] |
| --- | --- | --- | --- |
| O=C(c1ccco1)N(CCCn1ccnc1)c1nc2c(Cl)cccc2s1 | 59.1 µM | 94 µM | 3.24% (active) |
| COc1cc2ncnc(NC3CCN(Cc4ccccc4)CC3)c2cc1OC | 66.6 µM | 92.3 µM | -1.64% (active) |
| NC(CC(=O)c1ccc(Cl)cc1Cl)C(Cl)(Cl)Cl (centres undefined) | 58.1 µM | 95 µM | 5.11% (active) |
| Cc1ccccc1CN1CCC(O)(c2ccc(Cl)c(C(F)(F)F)c2)CC1 | 35.5 µM | 56.3 µM | 1.71% (active) |
| COc1ccc(CCN2CCC(NCc3cccc(N(C)C)c3)CC2)cc1 | 24.5 µM | 51.7 µM | -0.197% (active) |
| CC(C)(C)C1CCC(CC2=C(O)C(=O)c3ccccc3C2=O)CC1 (centres undefined) | 66.8 µM | 92.7 µM | -0.835% (active) |
| c1ccc(-c2[nH]c3ccccc3c2C(c2ccccn2)N2CCCC2)cc1 (centres undefined) | 34.8 µM | 94.6 µM | 5.96% (active) |
| COc1cccc(-c2cc3c(Nc4cccnc4)nccc3[nH]2)c1 | 51.8 µM | 92.5 µM | 2.45% (active) |
| Cn1c(=O)c2c(S(C)(=O)=O)snc2n(C)c1=O | 60 µM | 91.5 µM | -0.615% (active) |
| CC(C)n1nc(-c2cc3c(Cl)cccc3[nH]2)c2c(N)ncnc21 | 52.5 µM | 89 µM | -3.21% (active) |
| COc1ccc(-c2cnc3cnc(-c4cccc(OC(C)C)c4)cn23)cc1 | 43.6 µM | 95 µM | 6.18% (active) |
| Nc1nc2ccc(-c3cncc(Oc4ccc(F)cc4)c3)cc2[nH]1 | 40.7 µM | 85.8 µM | -2.72% (active) |
| CCc1ccc(S(=O)(=O)Nc2cc(CN3CCN(CCC(C)C)CC3)ccc2C)cc1 | 59.9 µM | 91.5 µM | -0.809% (active) |
| c1ccc(Oc2ccc(-c3cc(C4CCOCC4)[nH]n3)cc2)cc1 | 35.6 µM | 57 µM | 4.02% (active) |
| CNc1nnc(Sc2cnn(-c3ccccc3)c(=O)c2Cl)s1 | 54.9 µM | 90.8 µM | -0.261% (active) |
| CCOc1ccc(-c2nc(CNCCc3ccc(F)cc3)cs2)cc1 | 10.4 µM | 19.6 µM | 3.57% (active) |
| O=C(NCCc1ccccc1)c1cc(-c2cccnc2)cnc1NCC1CC1 | – | 92.4 µM | 1.69% (active) |
| N#CCN(CCCCN1CCN(c2ccc(F)cc2)CC1)C(=O)OCc1ccccc1 | 64.3 µM | 93.7 µM | 1.57% (active) |
| Cc1nc(-c2cccc(NCc3ccccc3)c2)[nH]c1C | 64 µM | 93.6 µM | 1.75% (active) |
| NCC(c1cccs1)S(=O)(=O)c1ccccc1 (centres undefined) | 53.9 µM | 91.8 µM | 1.47% (active) |
| COc1cccc(-c2nc3c(N4CCCC4)cccc3n2CC2CCCN2)n1 (centres undefined) | 37.4 µM | 84 µM | -0.727% (active) |
| CCCCCCCCCCCCCCCCOP(=O)([O-])OCC[N+](C)(C)C | 59.3 µM | 90.8 µM | -0.857% (active) |
| CCCn1nnc(NC(=O)COc2ccc(C3CCCCC3)cc2)n1 | 65.8 µM | 94.3 µM | 2.18% (active) |
| COc1ccc(-c2cnc3ccc(N4CCCC4)nn23)cc1OC | 64 µM | 92.7 µM | 0.205% (active) |
| N=C(N)Nc1ccc(-c2ccc(-c3ccc(N=C(N)N)c(Cl)c3)o2)cc1Cl | 61.6 µM | 88.5 µM | -8.11% (active) |

| Structure (SMILES) | IC50 [1] | IC90 [2] | percent growth [3] |
| --- | --- | --- | --- |
| O=C(Nc1nnc(-c2ccc(Cl)cc2)o1)c1cccc(C(F)(F)F)c1 | 10.6 µM | 39.2 µM | 3.76% (active) |
| CCCn1c(NC(=O)c2ccc3ccccc3n2)nc2ccccc21 | 3.7 µM | 9.85 µM | -3.5% (active) |
| CC(C)=CCC/C(C)=C\CNCCNC1C2CC3CC(C2)CC1C3 (centres undefined) | 10.2 µM | 19.8 µM | 2.78% (active) |
| C[C@H](C(N)=O)N1CCCC[C@H]1c1ccc(OCc2cccc(F)c2)cc1 | 64.2 µM | 94.4 µM | 2.85% (active) |
| N=C(N)c1ccc(-c2cc(-c3ccccc3)on2)cc1 | 52.1 µM | 90.2 µM | -0.237% (active) |
| CCCCc1ccc(C(=O)Nc2nccc3ccccc23)nc1 | 54.6 µM | 86 µM | -1.16% (active) |
| c1ccc(Oc2ccc(-c3cc(N4CCNCC4)[nH]n3)cc2)cc1 | 35.1 µM | 81.3 µM | 0.718% (active) |
| O=C(NC1CCN(c2ccnc3ccccc23)C1)c1cccc(C(F)(F)F)c1 (centres undefined) | 61.6 µM | 94.8 µM | 3.94% (active) |
| O=C(Nc1ccc(C(F)(F)F)c(C(F)(F)F)c1)c1cc(Cl)ccc1O | 1.45 µM | 3.8 µM | -2.39% (active) |
| CN1CCN(CCCOc2ncc(Nc3ncc(-c4ccc(C(F)(F)F)c(F)c4)nc3C(N)=O)cn2)CC1 | 25.7 µM | 85.2 µM | -0.0728% (active) |
| O=C([C@@H](c1ccc(Cl)cc1)c1cccnc1)N1CCN(c2ccc(C(F)(F)F)cc2)CC1 | 1.35 µM | 3.4 µM | 4.17% (active) |
| O=C(C1CCN(c2cc(-n3cccc3)ncn2)CC1)N1CCc2ccccc2C1 | 62.1 µM | 91.5 µM | 3.17% (active) |
| CN1CCN(c2cc(-c3ccc(F)cc3)nc(-c3ccncc3)n2)CC1 | 37.1 µM | 91.2 µM | 2.98% (active) |
| Cc1[nH]c2ccccc2c1C(c1cccs1)N1CCN(C)CC1 (centres undefined) | 12.7 µM | 47 µM | 4.92% (active) |
| FC(F)(F)c1cc(NCCc2ccccc2)nc(-c2ccccn2)n1 | 55.5 µM | 91.1 µM | -0.699% (active) |
| COc1ccc(C2=NN(C3CCCCCC3)C(=O)[C@@H]3CC=CC[C@H]23)cc1OCCCCOc1ccc(-c2nn[nH]n2)cc1 | 18.6 µM | 53.5 µM | -1.09% (active) |
| Cc1cc(NCC(C)C)c2n[nH]c(-c3ccccc3)c2n1 | 52.5 µM | 89.3 µM | -1.5% (active) |
| O=C(Nc1cccc(-c2ccc(NCCCN3CCCC3)nc2)c1)c1ccccc1 | 53.1 µM | 90.9 µM | -1.11% (active) |
| COc1cccc(-n2nnnc2S(=O)(=O)Cc2ccccc2)c1 | 45.7 µM | 90 µM | 1.14% (active) |
| Cc1cc(OCC(=O)NCc2ccccc2)c2cc(Br)ccc2n1 | 67.9 µM | 100 µM | 15.1% (active) |
| O=C(Nc1nnc(-c2ccc(Cl)s2)o1)c1ccc(Cl)s1 | 54.3 µM | 93.7 µM | 3.26% (active) |
| COc1ccc(C2=NN(C3CCCCCC3)C(=O)C2(C)C)cc1OCCCCOc1ccc(-c2nn[nH]n2)cc1 | 50.9 µM | 90.9 µM | 0.849% (active) |
| CC(C)(C)n1nc(-c2ccccc2)c2c(N)ncnc21 | 49.4 µM | 96.4 µM | 10.4% (active) |
| O[C@@H](c1cc(C(F)(F)F)nc2c(C(F)(F)F)cccc12)[C@H]1CCCCN1 | 38.8 µM | 71.5 µM | -1.36% (active) |
| COc1ccccc1CNC(=O)c1cc(C2CC2)nc2c1cnn2C(C)C | 51.9 µM | 88.8 µM | -2.92% (active) |

| Structure (SMILES) | IC50 [1] | IC90 [2] | percent growth [3] |
| --- | --- | --- | --- |
| COc1ccc(-c2onc(C(F)(F)F)c2-c2ccc(Cl)cc2)c(O)c1 | 8.8 µM | 16.8 µM | 3.39% (active) |
| c1cncc(NCc2ccc(-c3cc4ccncc4cc3OC3CCNCC3)s2)c1 | 53.9 µM | 88.5 µM | -3.08% (active) |
| c1ccc(C[C@@H]2CN(c3nccc(Oc4ccc(-n5ccnc5)cc4)n3)CCN2)cc1 | 58.9 µM | 91.2 µM | -0.802% (active) |
| c1ccc2c(c1)CN(CC1CC1)CC1(CCN(Cc3c[nH]c4cnccc34)CC1)O2 | 62.9 µM | 96 µM | 5.33% (active) |
| c1csc(-c2cnc3sc(NCC4CCOCC4)nn23)c1 | 62.6 µM | 95.5 µM | 4.52% (active) |
| c1ccc(-c2cc(N3CCCCC3)c3ccccc3n2)nc1 | 60 µM | 92.4 µM | 0.766% (active) |
| CN1CCC(NCc2cccc(-c3ccc(S(=O)(=O)NCc4ccccc4)cc3)c2)CC1 | 40.8 µM | 92 µM | 3.47% (active) |
| COc1cc(C2=NCCN2)cc2cc(-c3ccc(C4=NCCN4)cc3)oc12 | 48.3 µM | 88.8 µM | -1.77% (active) |
| O=C(c1ccc(NCCO)cc1)C1C[C@H]1c1ccc(Cl)cc1 (some centres undefined) | 12.2 µM | 38 µM | 4.06% (active) |
| C[C@H](c1ccc2c(c1)CCCC2)N(C)c1ncc2c(N)nc(N)nc2n1 | 63.7 µM | 91 µM | -2.94% (active) |
| N=C(N)Nc1ccc(-c2ccc(-c3ccc(NC(=N)N)cc3Cl)o2)c(Cl)c1 | 11.4 µM | 17.8 µM | -6.7% (active) |
| CN1CCC(c2cc(-c3ccncc3)c(-c3ccc(F)cc3)[nH]2)CC1 | 56.4 µM | 91.6 µM | 1.72% (active) |
| COc1ccc(OC)c(NCc2ccc3nc(N)nc(N)c3c2Cl)c1 | 2.3 µM | 4.7 µM | -0.467% (active) |
| COC(=O)C1=C(C)NC(C)=C(C(=O)OC(C)C)C1c1cccc2nonc12 (centres undefined) | 45.1 µM | 87.6 µM | -1.92% (active) |
| O=C(Nc1cccc(Cl)c1)c1cnc(N2CCN(c3ccncc3)CC2)c(Cl)c1 | 9.3 µM | 19.6 µM | 6.08% (active) |
| Cc1cccc(-c2nc(Nc3ccncn3)c3sccc3n2)n1 | 35.2 µM | 88.1 µM | 1.77% (active) |
| CCCc1ccc(S(=O)(=O)Nc2ccc(CN3CCN(CC4CC4)CC3)cc2)cc1 | 63.1 µM | 91.8 µM | -0.983% (active) |
| c1ccc(Oc2ccc(-c3cc(N4CCOCC4)[nH]n3)cc2)cc1 | 56.9 µM | 95.2 µM | 5.11% (active) |
| O=C(Nc1ccccc1)c1ccc(-c2cc3ccncc3cc2OC2CCNCC2)s1 | 54.3 µM | 87.4 µM | -5% (active) |
| COc1ccccc1OCCCCn1c(C2CC2)nc2ccccc21 | 52.1 µM | 92.7 µM | 2.84% (active) |
| COc1ccc(OC(C)C(=O)Nc2ccc(Cl)cc2C)cc1 (centres undefined) | 26.9 µM | 54.5 µM | 0.806% (active) |
| O=C(Nc1nc(-c2ccccn2)cs1)c1cncn1-c1ccccc1 | 10.8 µM | 40.8 µM | 1.78% (active) |
| c1coc(CNc2nc(N3CCCCC3)nc3ccccc23)c1 | 10.2 µM | 15.5 µM | 1.16% (active) |
| COc1ccc(-c2cc(NC(=O)c3ccc(F)cc3Cl)ccc2OC)cc1 | 31.4 µM | 53 µM | 19.5% (active) |
| Cc1cccc(Cn2ccc(NC(=O)c3ccc4c(c3)OCO4)n2)c1 | 60.1 µM | 90.7 µM | -0.936% (active) |
